Data published in PubChem BioAssay AID504332 (National Center for Advancing Translational Sciences (NCATS), 2011).
Several values for one entry are separate records, joined by “and”; a condition that tells them apart may be missing. Equal entries are not always repeated. In all, about 350,000 compounds went through this assay and about 31,000 (8.9%) were called active. Inconclusive results (about 15%) are left out. Calls come from the whole dose curve; as a rule, active = well fitted inhibition curve with a large enough effect; inconclusive = small, poorly fitted or top-dose-only effect; inactive = no such curve, though single readings can be large or run the other way. What follows is part of a selection rich in actives, with near analogues and random picks from the rest. Some compounds were tested as several samples or in several runs, with calls that do not always agree.

Target: Histone-lysine N-methyltransferase EHMT2 (Homo sapiens) (UniProt Q96KQ7)
Sequence (Q96KQ7 913-1193 limits assumed): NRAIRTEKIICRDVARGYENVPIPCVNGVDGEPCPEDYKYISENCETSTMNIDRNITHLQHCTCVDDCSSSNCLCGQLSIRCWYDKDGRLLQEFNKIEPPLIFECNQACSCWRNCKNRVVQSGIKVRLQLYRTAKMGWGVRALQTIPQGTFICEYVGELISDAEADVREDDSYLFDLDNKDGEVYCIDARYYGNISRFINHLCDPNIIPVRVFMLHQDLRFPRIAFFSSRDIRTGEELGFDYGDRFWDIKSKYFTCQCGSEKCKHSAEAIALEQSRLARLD
Test: qHTS Assay for Inhibitors of Histone Lysine Methyltransferase G9a; note: nearly all actives have a fitted effect of over 75% in size
Settings: G9a H3K9 monomethylation, AlphaScreen, 2 h; series mostly up to 59 µM; activity, negative = inhibition: at the top concentration
In short: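 Quantitative HTS format: methyltransferase activity on a biotin-tagged H3K9 peptide is measured by AlphaScreen, using a rabbit anti-monomethyl-H3K9 antibody with streptavidin donor and anti-IgG acceptor beads. Final levels are 20 nM enzyme, 500 nM peptide, 20 uM SAM; 2 h RT.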
% is set by controls: 0 for no effect and ±100 for the full control effect; potency is the fitted concentration of half-maximal effect.

Compound | activity, negative = inhibition | Potency
O=C(OCC(=O)N1CCc2ccccc21)C1CCCN1S(=O)(=O)c1ccc(Cl)cc1 (centres undefined) | 0.8% [at 2.33 µM] (inactive) | 
CN(Cc1cccc2ncccc12)C(=O)CC1C(=O)NCCN1Cc1ccc(F)cc1 (centres undefined) |  | 44.7 µM (active)
O=C(Nc1ccc(F)cc1)c1cc2c(s1)CCCC2 | 45% [at 102 µM] (inactive) | 
COc1ccccc1/C=C/c1nc(C#N)c(NC(C)c2ccccc2)o1 (centres undefined) | -49.3% (inactive) | 
COCCCNC(=S)N(CCN(C)C)Cc1cc2cc3c(cc2[nH]c1=O)OCCO3 |  | 35.5 µM (active)
CN1C(=O)C(CC(=O)Nc2ccccc2)S/C1=N/c1nccs1 (centres undefined) | 19.4% [at 102 µM] (inactive) | 
COc1ccc(/C=N/N=C2/C(=O)Nc3ccccc32)cc1O | 16.7% (inactive) | 
CCOc1cc(N2CCOCC2)c(OCC)cc1NC(=O)COc1cccc2cccnc12 | 16.3% (inactive) | 
COc1ccc(S(=O)(=O)N2CCCC(C(=O)N3CCN(C)CC3)C2)cc1C (centres undefined) | 3.75% (inactive) | 
CCc1noc(C)c1C(=O)Oc1ccc(N(C)S(=O)(=O)c2ccc(C)c(C)c2)cc1 | 15.4% [at 12.7 µM] (inactive) | 
COc1ccccc1NC(=O)C1=C(C)NC2=C(C(=O)CCC2)C1c1ccc(C)o1 (centres undefined) |  | 50.1 µM (active)
COC(=O)[C@H]1[C@H]2C[C@H]3c4[nH]c5ccccc5c4CCN3C[C@@H]2CC[C@@H]1O |  | inactive and 12.6 µM (active)
Cc1ccc(C(c2nnnn2C(C)(C)C)N2CCc3ccccc3C2)cc1 (centres undefined) | -10.6% (inactive) | 
CCOc1ccc(N2CC(C(=O)NCCN3C(=O)S/C(=C\c4cccnc4)C3=O)CC2=O)cc1 (centres undefined) |  | 39.8 µM (active)
C=C1CCC(N(O)c2cc(C)on2)C(=C)CCC2C1CC2(C)C (centres undefined) | -0.801% [at 0.501 µM] (inactive) | 
Cc1ccc2c(c1)C1CN(C)CCC1N2S(=O)(=O)c1ccc(Oc2ccc([N+](=O)[O-])cc2)cc1 (centres undefined) |  | 35.5 µM (active)
Cc1nc2cc(NCc3cccs3)ccc2n1C |  | 7.94 µM (active)
COc1ccc(S(=O)(=O)N2CCOCC2)cc1NC(=O)CC1CC2CCC1C2 (centres undefined) | 1.4% [at 2.33 µM] (inactive) | 
CC(=O)NS(=O)(=O)c1ccc(NC(=S)NC(=O)C(C)(C)C)cc1 | -14.5% [at 0.501 µM] (inactive) | 
Cc1cc(C(=O)NNC(=O)c2ccccc2O)c(C)o1 | 72.2% [at 12.7 µM] (inactive) | 
O=C(CN1CCN(S(=O)(=O)/C=C/c2ccccc2)CC1)NC(=O)NCc1ccco1 |  | 20 µM (active)
O=C(CCC1CCCC1)N=C1SC2CS(=O)(=O)CC2N1Cc1ccccc1 (centres undefined) | 4.22% [at 102 µM] (inactive) | 
Cc1ccc(CNC(=O)COc2ccc3c(c2)CCC3)cc1 | 26.7% (inactive) | 
O=C(O)/C=C/c1ccc(S(=O)(=O)N2CCCCCC2)cc1 | -30.8% [at 102 µM] (inactive) | 
CC1CCc2[nH]c3ccc(C(=O)N(C)CC(=O)Nc4cccc(F)c4)cc3c2C1 (centres undefined) |  | 44.7 µM (active)

Compound | activity, negative = inhibition | Potency
COCCn1c(CCC(=O)Nc2cc(C)ccc2C)nc2cccnc21 | 22.5% (inactive) | 
CC1CCN(C2=NC(=O)/C(=C/c3ccc(O)cc3)S2)CC1 | 0.648% [at 102 µM] (inactive) | 
Cc1ccc(C(=O)N/N=C\c2cc(Br)c(Br)o2)cn1 |  | 50.1 µM (active)
O=C(CNc1cccc(S(=O)(=O)N2CCCCC2)c1)Nc1ccccc1F | 14.7% [at 12.7 µM] (inactive) | 
CCOC(=O)c1c(S(=O)(=O)NCC(=O)Nc2ccc(Cl)c(C(F)(F)F)c2)c(C)n(C)c1C | -3.36% (inactive) | 
CCOc1ccc(NC(=O)c2cc(C)nc3ccccc23)cc1 | 7.25% [at 102 µM] (inactive) | 
CC(C)(C)c1ccc(C(=O)Nc2ccc3c(c2)CCCN3C(=O)c2cccs2)cc1 | -0.495% (inactive) | 
O=C(CCc1ccccc1)NCCc1cccs1 | 31.8% [at 102 µM] (inactive) | 
CCC(=O)Nc1ccc(C)cc1-c1nc2ccccc2n(Cc2ccccc2)c1=O | -34% (inactive) | 
O=C(NNC(=O)c1ccc(-n2cncn2)c([N+](=O)[O-])c1)c1ccccc1 | 14.9% [at 12.7 µM] (inactive) | 
COc1cccc(C(=O)NC2(C(F)(F)F)C(=O)Nc3c2c(=O)[nH]c(=O)n3-c2ccc(C)cc2)c1 (centres undefined) | -0.967% (inactive) | 
CCOC(=O)c1c(NC(=O)CN2C(=O)NC3(CCC(C)CC3)C2=O)sc(C)c1CC (centres undefined) | -0.128% (inactive) | 
CCOC(=O)C1CCN(Cc2nnc(-c3cccc(Br)c3)o2)CC1 | -1.61% [at 102 µM] (inactive) | 
CCNC(=S)N(CCc1c(C)[nH]c2ccc(C)cc12)Cc1ccco1 |  | 50.1 µM (active)
Cc1ccc(CSc2nc3cccnc3n2Cc2ccc(C(=O)NC3CC3)cc2)cc1 | 10.3% (inactive) | 
O=C(Nc1ccccc1Cl)N1CCC(CN2CCCC2)CC1 | 2.03% (inactive) | 
COc1ccc(-c2cc(C(=O)NCCCN3CCCC3=O)c3ccccc3n2)cc1OC | 15% [at 2.33 µM] (inactive) | 
CCC(=O)N1c2ccccc2CC1C(=O)N1CCN(c2cccc(OC)c2)CC1 (centres undefined) | 12.6% (inactive) | 
CCC(C(=O)Nc1cccc(-c2nc3cccnc3s2)c1C)c1ccccc1 (centres undefined) | 8.59% (inactive) | 
CCC(CC)C(=O)N1CCc2cc(OC)c(OC)cc2C1COc1ccc(F)cc1 (centres undefined) | 10.1% (inactive) | 
COc1ccc(-c2nnc(SC(C)C(=O)NC3CC3)o2)cc1 (centres undefined) | 3.83% [at 12.7 µM] (inactive) | 
COc1cccc(CNC(=O)c2cc(=O)[nH]c3ccc(S(=O)(=O)N4CCCCC4)cc23)c1 | -2.46% (inactive) | 
COc1ccc(-c2nonc2NC(=O)c2oc3ccc(F)cc3c2C)cc1OC | 1.61% [at 102 µM] (inactive) | 
CN(C)c1ccc(/C=N\S(=O)(=O)c2ccccc2)cc1 | -28.2% (inactive) | 
